In the library only some 4.8% were active in any assay of this set; here they are far more common.
hgDAF12 agonist: activates the H. glycines DAF-12 receptor ligand-binding domain. HEK293 GAL4-hgDAF12 UAS-luciferase reporter, agonist luminescence; normalized to butyrate control. activation, % at 6.8 µM. AID 687014. 370,000 tested, 1.8% active;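 active = activation above a cutoff set at the mean of all screened compounds plus 3 SD, cut at about 10% in these data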;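 also: 0% = DMSO wells and 100% = sodium butyrate wells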
hcDAF12 agonist: activators of H. contortus DAF-12 nuclear receptor; HEK293 hcDAF-12 lit1-tk-luc reporter, luminescence; 0% DMSO, 100% Δ7-dafachronic acid; AID 652067; activation, % at 6.8 µM; 370,000 tested, 1.4% active;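 active = activation above the mean of all tested compounds plus 3 SD, cut at about 5.5% in these data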;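 also: 100% = response to 3 µM Δ7-dafachronic acid high control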
DAX1 inh-1: blocks DAX1 repression of SF-1 activated StAR promoter; AID 652010; HEK293T StAR-luciferase reporter, SF-1/DAX-1 repression relief; 370,000 tested, 1.1% active; inhibition, % at 6.8 µM;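 active = inhibition above the mean over all tested compounds plus 3 SD, cut at about 3.6% in these data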;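 also: 0% = DAX-1 cells with DMSO and 100% = cells lacking DAX-1 with DMSO; higher inhibition means more luminescence from relief of DAX-1 repression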
Rev-erbA mod: modulators of human Rev-erb alpha DNA binding; P20393; 370,000 tested, 0.79% active; Rev-erbα–FITC-DNA binding, fluorescence polarization, 90 min; activity, % at 10 µM;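 active = activity above about 14%, limit read from the data; passing the limit was not always enough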;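 also: 0% = DMSO wells with 35 nM protein and 100% = DMSO wells with 750 nM protein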
DAX1 inh-2: inhibitors of human orphan nuclear receptor DAX1 (NR0B1). HEK293 Gal4-DAX1 luciferase reporter, luminescence. 340,000 tested, 0.99% active. P51843. inhibition, % at 6.75 µM. AID 504766;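 active = inhibition above the mean over all tested compounds plus 3 SD, cut at about 4.2% in these data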;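 also: 0% = DAX1-transfected cells with DMSO and 100% = empty-vector control cells with DMSO; inhibition shows as a rise in luminescence from relieved DAX1 repression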
Target sequence (P51843 207-470 limits assumed): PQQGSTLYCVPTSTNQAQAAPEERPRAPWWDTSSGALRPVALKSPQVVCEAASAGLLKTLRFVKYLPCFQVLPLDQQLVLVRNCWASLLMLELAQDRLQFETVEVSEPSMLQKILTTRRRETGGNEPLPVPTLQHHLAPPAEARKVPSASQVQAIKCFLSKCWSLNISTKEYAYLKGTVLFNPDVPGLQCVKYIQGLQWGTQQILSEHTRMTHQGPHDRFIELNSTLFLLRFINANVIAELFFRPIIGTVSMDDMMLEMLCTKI
ssDAF12 agonist: activates DAF-12 receptor from parasite S. stercoralis. AID 652126. 370,000 tested, 1% active. HEK293 ssDAF-12/GRIP1 lit1-tk-luc reporter, luminescence; % of 3 µM dafachronic acid response. activation, % at 6.8 µM;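 active = activation above the mean over all tested compounds plus 3 SD, cut at about 0.9% in these data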;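 also: 0% = DMSO-only wells and 100% = 3 µM delta7-dafachronic acid wells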
Active calls of the source: *; · = no result given.

SMILES | hgDAF12 agonist | hcDAF12 agonist | DAX1 inh-1 | Rev-erbA mod | DAX1 inh-2 | ssDAF12 agonist
COc1ccc(Cn2cc(COC(=O)NCCc3c[nH]c4ccccc34)nn2)cc1 | 1 | -1 | -1 | -2 | · | -1
COc1ccccc1C(CC(=O)Nc1nccs1)c1ccco1 (stereo unspecified) | 0 | -2 | -1 | 1 | -1 | -1
COc1ccccc1CCC[C@@H](CCS(=O)(=O)C(C)C)CC1CCCCC1 | -1 | -1 | -1 | 8 | · | 2.2*
COc1ccc(Nc2cc(C)c3ccccc3n2)cc1 | 11* | -1 | 1 | -3 | 1 | -1
CCOC(=O)C1CCN(C(=O)c2cc3c(=O)n4cccc(C)c4nc3s2)CC1 | 1 | 6.5* | 0 | 0 | -1 | 0
O=C(O)/C=C/C(=O)Nc1c(F)cccc1F | -1 | -2 | 0 | 1 | 4.2* | -1
Cc1cccc(-n2ncc3c(NCc4ccccc4)ncnc32)c1 | 12* | 0 | -3 | 1 | -1 | 0
COc1ccc(-c2cc3c(=O)n(CC(=O)NCCCc4ccccc4)ncn3n2)cc1 | 8 | 4 | 0 | 9 | 1 | -1
COc1ccc2cc3c(N)nn(C(=O)Cc4c[nH]c5ccccc45)c3nc2c1 | 14* | -3 | 0 | 10 | -1 | -2
COc1ccc(S[C@]2(C(=O)N3CCOCC3)CC(=O)N(c3ccsc3)[C@@H]2c2ccc(OC)cc2)cc1 | 0 | -1 | -1 | 2 | · | -1
Brc1ccc(CN2CCCc3nc(-c4ccccc4)ccc32)cc1 | 5 | 2 | -1 | -6 | · | 1
Cc1ccc(N2C(=O)[C@@H]3[C@H](C2=O)[C@H]2C=CC=NN2[C@@H]3C(=O)Nc2ccccc2)cc1 | 2 | 3 | 0 | 3 | -2 | 1.2*
Cc1cccc2nc(-c3ccccc3)c(-c3ccc(CN4CCC5(CC4)CNc4ccccc45)cc3)nc12 | 3 | 0 | 0 | -6 | · | 0
CCOc1cc(/C=N/Nc2cccc(C(=O)O)c2)ccc1OC(=O)c1ccccc1 | 10 | 2 | 3 | 1 | -4 | 1.1*
CCN(CC)CCOC(=O)c1ccc(NC(=O)/C=C/c2cccs2)cc1 | -1 | 1 | 0 | 0 | 0 | -2
CCOC(=O)c1sc(NC(=O)C2=COCCO2)c(C#N)c1C | 1 | -2 | -2 | 1 | -1 | -1
CC(C)c1ccc(OCCCN2CCC(C(O)(c3ccccc3)c3ccccc3)CC2)cc1 | 0 | -2 | 0 | -4 | · | -1
CN(C)Cc1nnnn1-c1ccccc1 | -2 | 0 | 0 | -6 | 4.9* | -1
O=C1NC(c2ccc(O)cc2)Nc2ccccc21 (stereo unspecified) | 3 | 0 | 0 | -4 | 2 | -1
Cc1ccc(CSc2nnc(SCC(=O)N/N=C/c3ccc(C(=O)O)cc3)s2)cc1 | 2 | 0 | 2 | 1 | 4.3* | -2
COC(=O)[C@]12C[C@H](CC(=O)N3CCC(c4ccccc4)CC3)C(=O)N(CCC3=CCCCC3)C1=C[C@H](C1CCCC1)O[C@@H]2C | -1 | 0 | -1 | 2 | · | -1
COc1ccc(-n2cc(C(=O)c3ccccc3O)cn2)cc1 | 11* | 5 | 4 | -6 | 0 | 0
CCC(CO)NCc1ccccc1OC(C)C (stereo unspecified) | -1 | 0 | -1 | 6 | 5.0* | -1
CCOC(=O)C1=CCN(S(=O)(=O)c2ccc(Cl)cc2)C1c1cccc(Br)c1 (stereo unspecified) | -2 | -2 | -1 | 5 | · | -1
CC1(C)CC(=O)c2sc(NC(=O)c3ccco3)nc2C1 | 12* | 5 | 2 | 6 | 0 | 0
SMILES | hgDAF12 agonist | hcDAF12 agonist | DAX1 inh-1 | Rev-erbA mod | DAX1 inh-2 | ssDAF12 agonist
Cc1ccc(F)cc1C(=O)N(Cc1ccccn1)CC1CCCO1 (stereo unspecified) | 0 | 2 | -1 | 10 | · | -1
Cn1c(-c2nnn(-c3ccc(F)cc3)n2)cc2ccccc21 | 9 | 12* | 2 | 0 | · | 1
CCC(C)n1c(=S)[nH]c2c(sc3ccc([N+](=O)[O-])cc32)c1=O (stereo unspecified) | 0 | -1 | 0 | -3 | 0 | 3.4*
COc1cc(CNCCCCO)ccc1OCc1ccccc1F | 11* | 1 | 1 | 2 | 0 | -1
CCCN1CCCCC(NC(=O)c2ccc(-c3ccccc3)cc2)C1=O (stereo unspecified) | 7 | 2 | 0 | -2 | · | -1
Nc1ccc(Cc2ccc([N+](=O)[O-])cc2)cc1 | 0 | 2 | -1 | -3 | 5.2* | -1
CCOC(=O)c1c(C)nc2sc3c(=O)n(-c4ccc(C(C)=O)cc4)nnc3c2c1-c1ccc(OC)cc1 | 1 | 7.0* | -1 | -5 | 0 | -2
CCOc1ccc(N(CC(=O)Nc2c(C)n(C)n(-c3ccccc3)c2=O)S(=O)(=O)c2ccc3c(c2)N(C(=O)C2CCC2)CC3)cc1 | 2 | -2 | 0 | 2 | · | -2
CCOc1cccc(/C=N\NC(=O)c2cnccn2)c1O | 0 | 3 | 0 | -7 | · | 0
C[C@H](CO)N1C[C@H](C)[C@H](CN(C)C(=O)Nc2cccc3ccccc23)Oc2ncc(Br)cc2C1=O | 0 | 1 | 0 | 7 | · | 0
O=c1cc(N2CCN(c3cccc(Cl)c3Cl)CC2)[nH]c(=O)n1C1CCCCC1 | 0 | -1 | · | -3 | · | -1
CN(C(=O)COC(=O)c1cccnc1Cl)C1CCCCC1 | 4 | 3 | 4.5* | -6 | 1 | 0
Cc1oc2c(C)c3oc(=O)c(CCC(=O)NCCCN4CCCC4=O)c(C)c3cc2c1C | 0 | -4 | 0 | 5 | 4.3* | -1
CCN1CCN(Cc2ccc(NC(=O)Nc3ccccc3)cc2)CC1 | · | · | · | · | 3 | ·
O=C(COC(=O)CCS(=O)(=O)c1ccc(Cl)cc1)Nc1ncc(Cl)cc1Cl | -1 | 0 | 0 | -1 | 4.8* | 0
Cc1cc(C)nc(N2CCN(C(=O)CSc3nc4ccccc4nc3N3CC(C)OC(C)C3)CC2)n1 (stereo unspecified) | 3 | -3 | -1 | 3 | · | 0
CCOC(=O)c1ccc(S(=O)(=O)NNS(=O)(=O)c2ccc(C)cc2)cc1 | 2 | 0 | -1 | 4 | 2 | 0
COC1=C[C@H](C(=O)NCCOC(C)=O)[C@H](C)[C@@H](c2ccccc2)CC1=O | -1 | 0 | -1 | 2 | · | -1
OC(c1ccccc1)c1nc(-c2ccc3c(c2)OCO3)cs1 (stereo unspecified) | 13* | 1 | 2 | 6 | · | -1

Compound activity (PubChem BioAssay)
